# Measured values published in PubChem BioAssay.
# Test system: Wnt5a (protein binding on small-molecule microarray)
# Assay: Wnt5a binders on small-molecule microarray, primary screen, biophysical, 635/667 nm fluorescence (AID 1142);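 further: fluorescence read at 667 nm with signal to noise per printed feature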
# Conditions: 635 nm fluorescence, higher = more signal
row,SMILES,composite z-score
1,CCOC(=O)C[C@H]1[C@H](OC(=O)c2ccccc2-c2ccccc2)[C@@H](NC(=O)c2ccc3ccccc3c2)c2cc(OCCCO)ccc2N1C(=O)c1ccccc1,0.331
2,O=C1OCCC=C[C@H]2OC34C=CCN(Cn5nnc6ccccc65)C(=O)[C@H]3N(CCCO)C(=O)[C@@H]4C12 (stereo not given in full),-0.197
3,O=C(C1N=C(c2ccc(OCCCO)cc2)N(c2ccccc2)O1)N1CCCCC1 (stereo not given),0.296
4,CCCCC[C@H]1OC[C@@]23C=C(Br)[C@@H](CC12)[C@@]1(CO1)C3=O (stereo not given in full),-0.233
5,C=CC[C@]1(C(=O)N2CCCCC2)N=C(c2ccc(OCCCO)cc2)O[C@H]1c1ccccc1CN=[N+]=[N-],0.518
6,COCCCNC(=O)[C@@H]1c2ccccc2C(=O)N(C(C)C)[C@H]1c1ccc(CO)cc1,0.389
7,CCCCN1CC=CC23O[C@@H]4/C=C\CCC(C)OC(=O)C4[C@H]2C(=O)N(CCCO)[C@@H]3C1=O (stereo not given in full),-0.636
8,CN(C)C(=O)[C@]1(CCC(=O)OC(C)(C)C)N=C(c2ccc(OCCCO)cc2)O[C@@H]1c1ccccc1CN=[N+]=[N-],1.44
9,C=CCNC(=O)[C@@H]1[C@H]2C(=O)O[C@H](c3ccccc3)[C@H](c3ccccc3)N2[C@H](c2ccc(OCCO)cc2)[C@@]12C(=O)N(C(=O)OCCOC)c1ccc(C#Cc3ccc(OC)cc3)cc12,0.0609
10,CCCN1C(=O)[C@@]2(Cc3ccccc31)N=C(c1ccc(OCCCO)cc1)O[C@H]2c1ccccc1,1.16
11,CC1CC/C=C\[C@H]2OC34C=CCN(Cc5ccccc5)C(=O)[C@H]3N(C(CO)C(C)C)C(=O)[C@@H]4C2C(=O)O1 (stereo not given in full),-0.0818
12,C=C(COC)/C(=C/C[C@H](OC(=O)c1ccncc1)c1ccc(CO)o1)c1cnc2ccccc2c1,0.304
13,COc1ccc(C#Cc2ccc3c(c2)[C@]2(C(=O)N3)[C@H](c3ccc(O)cc3)N3[C@H](c4ccccc4)[C@H](c4ccccc4)OC(=O)[C@H]3[C@@H]2C(=O)Nc2nc3ccccc3s2)cc1,0.108
14,[N-]=[N+]=Nc1ccccc1C[C@@]1(C(=O)N2CCOCC2)N=C(c2ccc(OCCCO)cc2)O[C@@H]1c1ccccc1,1.21
15,C=C[C@@H](CO)N(Cc1ccc(OC)cc1)S(=O)(=O)c1ccc(Br)cc1,-0.0447
16,COc1ccc(CCNC(=O)[C@@]2(Sc3ccc(C)cc3)CC(=O)N(Cc3ccccc3C(F)(F)F)[C@@H]2c2ccc(CO)cc2I)cc1,-0.0049
17,CCOC(=O)C[C@H]1[C@H](OC(=O)c2ccccc2-c2ccccc2)[C@@H](NC(=O)c2ccc3ccccc3n2)c2cc(OCCCO)ccc2N1C(=O)Cc1ccc(OC)cc1,0.0204
18,C=CCN1Cc2ccccc2[C@@H]2OC(c3ccc(OCCCO)cc3)=N[C@]2(CC=C)C1=O,0.518

row,SMILES,composite z-score
1,O=C(Cc1ccccc1)[C@H]1C2C=CCCC(c3ccccc3)=C2CN1Cc1ccccc1 (stereo not given in full),0.0277
2,C=CC[C@@]1(C(=O)NCCCOC)N=C(c2ccc(OCCCO)cc2)O[C@@H]1c1ccccc1N=[N+]=[N-],0.452
3,COc1cccc(C)c1NC(=O)O[C@H]1[C@H](OC(=O)Nc2ccc3c(c2)OCO3)[C@@H](OC(=O)Nc2ccc3c(c2)OCO3)[C@@H](OC)O[C@@H]1CO,0.648
4,C=CCC(OC(C)=O)[C@@H]1[C@@H](N(Cc2ccc(-c3ccccc3)cc2)C(=O)c2ccc(-c3ccccc3)cc2)c2cc(OCCCO)ccc2N1C(=O)c1ccc2ccccc2c1 (stereo not given in full),0.028
5,COC(=O)C(CC#Cc1ccc2c(c1)[C@]1(C(=O)N2)[C@H](c2ccc(O)cc2)N2[C@H](c3ccccc3)[C@H](c3ccccc3)OC(=O)[C@H]2[C@@H]1C(=O)NC[C@H](O)c1ccccc1)C(=O)OC,0.0209
6,COc1cccc(C)c1NC(=O)O[C@H]1[C@H](OC(=O)Nc2ccccc2-c2ccccc2)[C@H](OC(=O)Nc2ccccc2-c2ccccc2)[C@@H](OC)O[C@@H]1CO,0.63
7,CCCCC(CC)C(O)C1C=CC2C(=O)N(c3ccccc3)C(=O)C2N1Nc1ccccc1F (stereo not given),0.507
8,C=CC[C@]1(C(=O)N2CCOCC2)COC(c2ccc(OCCCO)cc2)=N1,0.0993
9,CCOC(=O)C[C@H]1[C@H](OC(=O)Cc2ccc3c(c2)OCO3)[C@@H](NC(=O)C2CCCCC2)c2cc(OCCCO)ccc2N1C(=O)c1ccccc1,-0.0729
10,O=C1O[C@@H](c2ccccc2)[C@@H](c2ccccc2)N2[C@@H](c3ccc(O)cc3)[C@]3(C(=O)Nc4ccc(C#CCCO)cc43)[C@@H](C(=O)N3CCN(c4ncccn4)CC3)[C@H]12,0.409
11,O[C@@H](Cc1ccccc1)[C@@H](/C=C/C1CC1)N(CC#Cc1ccccc1)Cc1ccccc1Br,-1.03
12,CCCC1(C(=O)OC)C=C2C(=C(C)C(=O)C2C)CN1 (stereo not given),0.0439
13,O=C1C2C=CC(C(O)c3ccco3)N(Nc3ccccc3F)C2C(=O)N1c1ccccc1 (stereo not given),0.0072
14,COc1ccc([Si](C)(C)[C@@H]2[C@@H](CCO)O[C@]3(C(=O)N(Cc4ccccc4)c4ccc(N5C(=O)c6cccc7cccc5c67)cc43)[C@H]2C)cc1,-0.328
15,CC(C)=C1C(=O)C(c2ccccc2)=C2CN3C(=O)N(CCc4ccccc4)C(=O)[C@]3(Cc3ccc(C(F)(F)F)cc3)[C@H]21,-0.199
16,CCCCCN1CC=CC23O[C@@H]4/C=C\CCC(C)OC(=O)C4[C@H]2C(=O)N(C(CO)C(C)C)[C@@H]3C1=O (stereo not given in full),-0.236
17,COC(=O)[C@@]1(Cc2ccc(OC)cc2)[C@H]2c3cc(C(=O)N4CCCC4)n(CCO)c3C[C@H]2CN1C(=O)c1ccccc1,0.925
